From PubChem
Hits are enriched below; roughly 4.8% of the tested compounds scored in any of these assays.
SKKanGAS inh – S. pyogenes SKKanGAS growth inhibitors in kanamycin, primary screen, streptokinase expression inhibitor project, SKKanGAS strain, BacTiter-Glo luminescence. 6 h. inhibition, % at 7.5 µM. 300,000 compounds, 1.3% hits. AID 1662, 2009;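 active = mean replicate score, as percent of positive control median, at least 50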;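 note: strain carries kanamycin resistance gene driven by streptokinase promoter and grows in 40 µg/ml kanamycin; loss of luminescence reflects streptokinase promoter inhibition or plain growth inhibition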
PfHsp90 yeast 2 – growth inhibition of PfHsp90-expressing yeast, primary screen, antimalarial PfHsp90 inhibitor project, S. cerevisiae, BacTiter-Glo luminescence, single point, set 2; BacTiter-Glo ATP, 48 h; yeast lacking PDR1 and PDR3 efflux regulators; inhibition, % at 9.4 µM; 310,000 compounds, 0.32% hits;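 active = every replicate shows inhibition above about 80%, whatever the replicate mean, limit read from the data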
TIM10 inh – growth inhibitors of isogenic TIM10 control yeast, primary screen, counter-screen for tim10-1 yeast inhibitor project, luminescence, uHTS. S. cerevisiae TIM10 strain growth, BacTiter-Glo luminescence, 24 h. inhibition, % at 10 µM. 330,000 compounds, 1.4% hits. AID 463195, 2010;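 active = inhibition of 40% or more at the single tested concentration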;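 note: wild-type TIM10 isogenic control strain grown at permissive 25 °C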
tim10-1 inh – growth inhibitors of tim10-1 mutant yeast, primary screen, luminescence, uHTS. S. cerevisiae tim10-1 ts strain growth, BacTiter-Glo, 24 h. inhibition, % at 20 µM. 330,000 compounds, 2.2% hits. AID 463190, 2010;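 active = inhibition of at least 40%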;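 note: mutant grown at 25 °C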
tim23-1 inh – growth inhibitors of tim23-1 mutant yeast, primary screen, luminescence, uHTS | S. cerevisiae tim23-1 growth, BacTiter-Glo luminescence, 24 h | inhibition, % at 20 µM | 330,000 compounds, 1.3% hits | AID 463212, 2010;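 active = growth inhibition of the mutant yeast at or above 50%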;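 note: temperature-sensitive mutant grown at 25 °C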
NALP1 yeast inh – NALP1 inflammasome inhibitors in reconstituted yeast, colorimetric, S. cerevisiae, triplicate retest; S. cerevisiae NALP1/ASC/caspase-1 growth, X-gal OD620, 72 h; inhibition, % at 10 µM; 280,000 compounds, 0.61% hits; in the data active = inhibition mostly above about 24%, no sharp cut-off; inactive = mostly below about 32%
Of the large screens only hits and unclear results are named; the others gave an inactive call.

O=C(NC1CCCCC1)c1sc(=S)n2c1[nH]c(=O)c1ccccc12	SKKanGAS inh 60 (no result: PfHsp90 yeast 2)
Cc1nc(SCc2ccc(C#N)cc2)n[nH]1	none
O=C(Nc1nnc(-c2ccccc2Cl)o1)c1ccco1	none
CCC1=NN2C(=N)/C(=C\c3cccn3-c3ccc(C)cc3C)C(=O)N=C2S1	PfHsp90 yeast 2 94
CC1CC(C)(C)NC(=S)N1CCCC(=O)Nc1ccc(Cl)cc1 (stereo not drawn)	none
CN(C)C(=O)Nc1ccc(F)cc1F	none
Cc1ccc(N(CC(N)=O)C2SC(=O)N(C)C2=O)cc1 (stereo not drawn)	none (no result: PfHsp90 yeast 2)
O=C(/C=C/c1ccco1)Oc1cc(Br)cc(/C=N/NC(=O)c2ccccc2O)c1	SKKanGAS inh 88.2 (no result: TIM10 inh, tim10-1 inh, tim23-1 inh)
COc1ccc(N(C(=O)c2ccncc2)S(=O)(=O)c2ccccc2)cc1	PfHsp90 yeast 2 194
COc1cc(/C=C2\SC(=S)N(CCC(=O)Nc3ccccc3)C2=O)cc(OC)c1OC	NALP1 yeast inh 29
c1ccc(CSc2ncnc3c2oc2ccccc23)cc1	SKKanGAS inh 52.0 (no result: NALP1 yeast inh)
O=C1C(Nc2ccccc2)=C(N2CCCCC2)C(=O)c2ccccc21	none
Cc1c(OCC(=O)NCCN2CCOCC2)ccc2c3c(c(=O)oc12)CCC3	none
O=C(COc1ccc(Br)cc1)NC(=S)Nc1ccccc1N1CCOCC1	none
CCOC(=O)c1sc(N2C(=O)C(O)=C(C(=O)c3ccc(C)o3)C2c2cccc([N+](=O)[O-])c2)nc1C (stereo not drawn)	SKKanGAS inh 61 (no result: TIM10 inh, tim10-1 inh, tim23-1 inh)
Cc1ccc(C(=O)/C=C2/NC(=O)CS2)cc1	none
COc1ccc(Cn2c(-c3ccco3)nc3oc4ccccc4c(=O)c3c2=O)cc1	SKKanGAS inh inconclusive (no result: PfHsp90 yeast 2)
Cc1nc(N)nc(N)c1CCCc1ccc(Cl)c(Cl)c1	SKKanGAS inh 109.0 (no result: NALP1 yeast inh)
CC(=O)N1CCc2cc(S(=O)(=O)NCCC(=O)Nc3cc(C)cc(C)c3)ccc21	NALP1 yeast inh 40
CN(Cc1cccs1)C(=O)c1ccc(S(=O)(=O)N2CCCCC2)cc1	none
CC(C)(C)c1cc[n+](C2=C([O-])c3ccccc3C(=O)/C2=N\S(=O)(=O)c2ccccc2)cc1	SKKanGAS inh 86 (no result: PfHsp90 yeast 2)
Clc1ccccc1CO/N=C1\CCCc2nonc21	NALP1 yeast inh 42.6
CC(C)(C)c1csc(NNC(=O)c2ccc(Cl)cc2)n1	SKKanGAS inh 90 (no result: NALP1 yeast inh)
O=C1CC(N2CCCCCC2)C(=O)N1c1ccc2c(c1)OCO2 (stereo not drawn)	PfHsp90 yeast 2 121
O=c1cc(N2CCCCC2)c(-c2ccccc2)nn1Cc1c(Cl)cccc1Cl	SKKanGAS inh 107
O=C(Nc1ccc(Cl)c(Cl)c1)C1CC(=O)N(c2ccc(Br)cc2)C1 (stereo not drawn)	SKKanGAS inh 54
COc1ccc(C(=S)N2CCNCC2)cc1	none
CN(C)C(CNC(=O)c1cccc(S(=O)(=O)Nc2ccccc2Cl)c1)c1ccccc1 (stereo not drawn)	none (no result: SKKanGAS inh, TIM10 inh, tim10-1 inh, tim23-1 inh, NALP1 yeast inh)
COc1ccccc1-c1nnc(Nc2nc3c(OC)cccc3s2)o1	SKKanGAS inh 91 (no result: PfHsp90 yeast 2)
Cc1ccc(C2(C)NC(=O)N(Cc3c(C)noc3C)C2=O)cc1 (stereo not drawn)	NALP1 yeast inh 19.4
CCOc1ccc2nc(N/C(N)=N/C(=S)Nc3cccc(C)c3)nc(C)c2c1	none
N=c1c2c(ncn1Cc1ccco1)Oc1c(ccc3ccccc13)C2c1ccccc1 (stereo not drawn)	NALP1 yeast inh 63
O=C1c2cccc3cccc(c23)C(=O)N1CC1CCN(CC(O)COc2ccc3ccccc3c2)CC1 (stereo not drawn)	SKKanGAS inh 70 (no result: NALP1 yeast inh)
Cc1ccccc1-c1noc(N)c1C#N	none (no result: NALP1 yeast inh)
O=C(NCc1nnnn1-c1ccc(F)c(F)c1)C(=O)c1c[nH]c2ccccc12	none (no result: NALP1 yeast inh)
C/C(N)=C(/C#N)C(=O)CSc1nc2scc(-c3ccccc3)c2c(=O)n1C	SKKanGAS inh 61.9
O=C(NC(=S)N1CCN(C(c2ccccc2)c2ccccc2)CC1)c1ccc(S(=O)(=O)N2CCOCC2)cc1	SKKanGAS inh 66.4
CN(C)c1ccc(C=C2SC(=S)NC2=O)cc1	none (no result: SKKanGAS inh, TIM10 inh, tim10-1 inh, tim23-1 inh, NALP1 yeast inh)
Cc1cc(-c2nnc(CCC(=O)N(C)Cc3ccsc3)o2)no1	none
O=S(=O)(Nc1ccc2c(c1)OCCO2)c1cccc2nsnc12	NALP1 yeast inh 31
CC(C)Cc1nc(N2CCN(C(=O)C(C)C)CC2)c(C#N)c2c1CCC2	none
O=C(Nc1ccc2oc(=O)ccc2c1)c1ccco1	none
CCOc1ncccc1C(=O)OCC(=O)c1c(N)n(C)c(=O)n(C)c1=O	none
Cc1ccc(C(C)n2cc(C(=O)NCc3ccncc3)nn2)cc1 (stereo not drawn)	none
O=C(COc1ccc(Cl)cc1Cl)Nc1ccc(CN2CCOCC2)cc1	SKKanGAS inh 103
CCC1=NN2C(=N)/C(=C\c3cccn3-c3ccc(Br)cc3)C(=O)N=C2S1	none (no result: TIM10 inh, tim10-1 inh, tim23-1 inh)
COc1ccc(C(=O)Cn2c(C)nc([N+](=O)[O-])c2Br)cc1	none
Cc1nc(NC(=O)C2CC2)sc1C(=O)Nc1ccccc1	none
Cc1cc(C(=O)N/N=C/c2cc(N=Nc3ccccc3)ccc2O)n[nH]1	SKKanGAS inh 88 (no result: TIM10 inh, tim10-1 inh, tim23-1 inh)
Cc1c(C=O)c(Cl)n(C)c(=O)c1C#N	none
CN(CCO)C1=NS(=O)(=O)c2cc([N+](=O)[O-])ccc21	none
CCc1nc(N2CCC3(CC2)OCCO3)c2nnn(Cc3ccccc3)c2n1	none
CC(=O)Oc1ccccc1C(=O)Nc1ccccc1C(=O)N1CCCC1	none
COc1ccc(S(=O)(=O)N(C(=O)c2ccncc2)c2ccc(OC(=O)c3ccncc3)cc2)cc1	PfHsp90 yeast 2 91
CCOC(=O)C1CCCN(C(=O)Cc2ccc(Cl)cc2)C1 (stereo not drawn)	none (no result: PfHsp90 yeast 2)
CC(C)C(=O)NC(c1cccs1)c1cc([N+](=O)[O-])c2cccnc2c1O (stereo not drawn)	SKKanGAS inh 77
